The results in this text go back to PubChem BioAssay (NCATS).

Molecules are shown by their SMILES. Records with an inconclusive call do not appear. A number with no mark means an inactive call. The source made the active and inactive calls. The call rests on the fitted dose curve; in most records, active means well fitted inhibition curve with a large enough effect; inconclusive means small, poorly fitted or top-dose-only effect; inactive means no such curve, though single readings can be large or run the other way.

Protein phosphatase 1D (Homo sapiens), sequence (O15297 whole entry, looked up): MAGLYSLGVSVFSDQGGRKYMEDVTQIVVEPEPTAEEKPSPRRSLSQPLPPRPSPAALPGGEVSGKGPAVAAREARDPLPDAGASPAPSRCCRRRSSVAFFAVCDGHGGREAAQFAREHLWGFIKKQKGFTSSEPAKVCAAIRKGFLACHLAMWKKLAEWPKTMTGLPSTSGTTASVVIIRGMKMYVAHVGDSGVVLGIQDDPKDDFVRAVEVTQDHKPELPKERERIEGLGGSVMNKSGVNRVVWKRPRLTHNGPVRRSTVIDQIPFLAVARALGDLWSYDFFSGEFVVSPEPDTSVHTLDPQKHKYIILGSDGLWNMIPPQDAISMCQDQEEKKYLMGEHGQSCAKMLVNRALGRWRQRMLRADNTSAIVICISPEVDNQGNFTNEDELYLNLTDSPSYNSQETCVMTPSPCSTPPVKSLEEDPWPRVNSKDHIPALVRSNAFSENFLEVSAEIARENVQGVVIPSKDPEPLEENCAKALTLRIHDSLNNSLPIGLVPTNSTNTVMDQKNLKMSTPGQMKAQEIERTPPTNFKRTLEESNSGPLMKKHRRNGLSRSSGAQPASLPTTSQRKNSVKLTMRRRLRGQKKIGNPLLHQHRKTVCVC

The target in the test is Protein phosphatase 1D (Homo sapiens) (UniProt O15297). Briefly: RapidFire Mass Spectrometry qHTS Assay for Modulators of WT P53-Induced Phosphatase 1 (WIP1) (AID 1347424). Particulars: WIP1 dephosphorylation of phosphopeptide, RapidFire MS; series mostly up to 63 µM; activity change, negative = inhibition: at the top concentration. An excerpt:
Assay Provider (PI): Nathan Coussens Ph. D.
National Center for Advancing Translational Sciences (NCATS), Rockville, MD
National Institute of Health (NIH), Bethesda, Maryland
WT P53-Induced Phosphatase 1 (WIP1) is a member of the magnesium-dependent serine/threonine protein phosphatase (PPM) family and is induced by P53 in response to DNA damage. In several human cancers, the WIP1 protein is overexpressed, which is generally associated with a worse prognosis. Although WIP1 is an attractive therapeutic target, no potent, selective, and bioactive small-molecule modulator with favorable pharmacokinetics has been reported. Phosphatase enzymes are among the most challenging targets for small molecules because of the difficulty of achieving both modulator selectivity and bioavailability. Another major obstacle has been the availability of robust and physiologically relevant phosphatase assays that are suitable for high-throughput screening.
Here, we describe two orthogonal biochemical WIP1 activity assays that utilize phosphopeptides from native WIP1 substrates. We optimized a RapidFire MS assay to quantify the enzymatically dephosphorylated peptide reaction product in a 384-well format. Additionally, a redshifted Rhodamine-PBP fluorescence assay was optimized in a 1,536-well format to enable real-time WIP1 activity measurements through the detection of the orthogonal reaction product, Pi. We validated these two optimized assays by quantitative high-throughput screening against the National Center for Advancing Translational Sciences (NCATS) Pharmaceutical Collection and used secondary assays to confirm and evaluate inhibitors identified in the primary screen.
SEQUENCE No. (e.g., 1, 2, 3, etc.); […] (e.g., Cells, Incubation, Reagent, etc.); VALUE; DESCRIPTION
1; Reagent; 50 uL; dispensed assay buffer: 0.1% formic acid in water (10 uL : 40 uL) solution in column 1
3; Library Compounds; 63 nL; library compounds in DMSO, columns 3-24
4; Control Compounds; 63 nL; DMSO in wells I-P, columns 1-2, GSK830371 (10 uM, final) in wells A-H, column 2
5; Time; 1 hr; incubation
6; Substrate; 2 uL; VEPPL-pS-QETFS (10 uM) in assay buffer, column 2-24
7; Time; 5 min; incubation
8; Reagent; 2 uL; 0.5% formic acid in water, columns 2-24
9; Reagent; 38 uL; VEPPL-S-QETF*S in 0.1% formic acid, columns 2-24
10; Detection; mass spec; RapidFire mass spectrometry
NOTES (numbers refer to sequence above)
1, 2, 6; dispensed reagent in White Nunc 384-well PP microplates (264573); assay buffer: 50 mM Tris-HCl pH 7.5, 30 mM MgCl2, 1 mM TCEP, 0.1 mM EGTA, 75 ug/mL BSA.
2, 6, 8, 9; Dispensed with BioRaptr (Beckman Coulter)
2, 6, 9; Final concentrations: 10 nM WIP1; 2 uM VEPPL-pS-QETFS; 1 uM VEFFL-S-QETF*S
3 & 4; Kalypsys Pintool transfer (Wako USA), Tip wash sequence: water, DMSO, methanol, 20 sec vacuum dry.
5 & 7; incubation at room temperature
10; RapidFire mass spectrometry read using the Agilent RapidFire 360 (Clausse, 2019)
Clausse V, et al. Physiologically relevant orthogonal assay for the discovery of small-molecule modulators of WIP1 […] in high-throughput screens. J Biol Chem. 2019, 294(46): 17654-17668. doi:10.1074/jbc.RA119.010201
On the technique in general: Quantitative high-throughput screening tests each substance at several concentrations.
On to `COc1cccc2c1C(=O)c1c(O)c3c(c(O)c1C2=O)C[C@@](O)(C(=O)CO)C[C@@H]3O[C@H]1C[C@H](N)[C@H](O[C@@H]2CCCCO2)[C@H](C)O1`, for which the “activity change, negative = inhibition” value was -19.8%. Regarding `CCCCCCCCCCCCOCCO`, the “activity change, negative = inhibition” value is 49.7%. The same measure, in the same setting: in the case of `C=CCCCCCCCCC(=O)O` it was -3.79%. The same measure, in the same setting: in the case of `CN(C)c1ccc(N=NS(=O)(=O)O)cc1` it was -4.28% [at 128 µM]; in that of `CO[C@@]1(NC(=O)Cc2cccs2)C(=O)N2C(C(=O)O)=C(COC(N)=O)CS[C@@H]21`, -5.59%. On to `O=C(CS)Nc1ccccc1`, for which the “activity change, negative = inhibition” value was -27.8%. Consider `CCOC(=O)c1ccccc1O`, for which the “activity change, negative = inhibition” value is 5.52%.

On to `O=C(O)/C=C\C(=O)O`, for which the “activity change, negative = inhibition” value is -0.727%. On the same count and under the same terms, in the case of `COc1ccc(-c2cc(=S)ss2)cc1` it was -7.7%; in that of `COC(=O)C1=C(C)NC(C)=C(C(=O)OCC(C)C)C1c1ccccc1[N+](=O)[O-]` (stereo not given), 13.7%; in that of `C[N+]1(C)[C@@H]2CC(OC(=O)[C@H](CO)c3ccccc3)C[C@H]1[C@@H]1O[C@@H]12` (stereo not given in full), -8.78%. Same read-out and setting: in the case of `NC(=O)C(c1ccccc1)(c1ccccc1)[C@@H]1CCN(CCc2ccc3c(c2)CCO3)C1` it was 29.8%; in that of `CC(=O)SCC(CC(=O)c1ccc(C)cc1)C(=O)O` (stereo not given), 9.37%. `Oc1c(Br)cc(Br)c2cccnc12`: the “activity change, negative = inhibition” value was 1.02%. Same read-out and setting: for `CN(C)CCn1nnnc1SCC1=C(C(=O)O)N2C(=O)[C@@H](NC(=O)Cc3csc(N)n3)[C@H]2SC1` the value was -15.7%; for `c1ccc2sc(SSc3nc4ccccc4s3)nc2c1`, -7.53% [at 26.6 µM].

`O=C(/C=C/c1ccccc1)NCCO`: the “activity change, negative = inhibition” value was -3.23%. As to `CC(C)(C)c1nnc(NS(=O)(=O)c2ccc(N)cc2)s1`, the “activity change, negative = inhibition” value was -28.1%. As for `CC(N)C(=O)OC(C)(C)Cc1ccc(Cl)cc1` (stereo not given), the “activity change, negative = inhibition” value was 33.6%. On the same count and under the same terms, in the case of `CC1(C)S[C@@H]2[C@H](NC(=O)[C@H](N)c3ccccc3)C(=O)N2[C@H]1C(=O)O` it was -15.2%.

Consider `c1ccc(CCNc2nc(-c3ccccc3)cs2)cc1`, for which the “activity change, negative = inhibition” value was -5.94%. Same read-out and setting: in the case of `O=C1CN(/N=C/c2ccc([N+](=O)[O-])o2)C(=O)N1` it was -0.397%; in that of `CCCCC1C(=O)N(c2ccccc2)N(c2ccc(O)cc2)C1=O` (stereo not given), -7.9%. On to `CN1CCN(c2cc3c(nn2)Oc2ccccc2N3C)CC1`, for which the “activity change, negative = inhibition” value was -0.0509% [at 26.6 µM]. Still for that read-out and setting: for `COc1cc2c3cc1Oc1cc(ccc1O)C[C@@H]1c4c(cc(OC)c(O)c4Oc4ccc(cc4)C[C@@H]3N(C)CC2)CC[N+]1(C)C` the value was -6.78%.

On to `CC(C(=O)O)c1ccc(C(=O)c2ccccc2)s1` (stereo not given), for which the “activity change, negative = inhibition” value was -1.97%.

For `Nc1nc2ccc([N+](=O)[O-])cc2s1`, the “activity change, negative = inhibition” value is -10.9% [at 128 µM]. On the same count and under the same terms, in the case of `O=C(O)Cc1ccc(-c2ccccc2)cc1` it was -15.2%. Consider `COC(=O)Nc1nc2ccc(C(=O)C3CC3)cc2[nH]1`, for which the “activity change, negative = inhibition” value is -12.2%. Same read-out and setting: for `Cc1c(N)c(=O)n(-c2ccccc2)n1C` the value was -4.55%. Turning to `Cc1ccc2c(n1)Oc1ccc(C(C)C(=O)OCC(=O)N(C)C)cc1C2` (stereo not given), the Potency entry is “inactive”. As for `O=C(CCN1CCN(CCO)CC1)N1c2ccccc2Sc2ccc(C(F)(F)F)cc21`, the “activity change, negative = inhibition” value was -0.455%.

For the compound `c1ccc2sc(SN3CCOCC3)nc2c1`, the “activity change, negative = inhibition” value was -6.54%. On the same count and under the same terms, in the case of `O=c1cc(-c2ccccc2)oc2ccccc12` it was 21.8% [at 128 µM]; in that of `C#C[C@]1(O)CC[C@H]2[C@@H]3CCc4cc(O)ccc4[C@H]3CC[C@@]21C`, -2.84%. As to `N=C(N)N`, the “activity change, negative = inhibition” value is 7.45%. Same read-out and setting: for `COC(=O)C1=C(C)NC(C)=C(C(=O)OCC(C)=O)C1c1ccccc1[N+](=O)[O-]` (stereo not given) the value was -15.7%; for `CNC(=O)c1c(I)c(NC(=O)CCCCC(=O)Nc2c(I)c(C(=O)O)c(I)c(C(=O)NC)c2I)c(I)c(C(=O)O)c1I`, 7.89%. On the same count and under the same terms, for `Cc1nc2ccccc2n1Cc1ccc(Cl)cc1` the value was 19.9%; for `Nc1ccc([N+](=O)[O-])cc1O`, -14.9% [at 128 µM].
